Results on 21 compounds are retold here after PubChem BioAssay.

The nature of assay [1]: glutamate transport activators, MN-1 cells, MN-1 cell line (AID 1612).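 Note: tested at 1 µM final; 0% = mean of DMSO vehicle wells on each plate; positive means more glutamate uptake than control and negative means less.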 To be noted: MN-1 motor neuron cells, stronger effect = higher value.
Assay [2] can be described thus: GFP-Q80 aggregate reduction, neuronal-like cells, cell-based, NGF-treated PC12, GFPQ80 (AID 1614).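 Note: lower means fewer inclusions and 0 means no inclusions at all.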 The settings on record: PC12 NGF-treated GFP-polyQ80 inclusion reduction.
The nature of assay [3]: 75Q-TubH aggregate inhibition, S. cerevisiae, yeast (AID 1616). To be noted: S. cerevisiae 75Q-TubH polyglutamine aggregation suppression; stronger effect = higher value.
The nature of assay [4]: P. berghei load reduction in hepatocytes – cell-based, HepG2, luciferase luminescence, HepG2 viability, primary screen (AID 624349).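 Note: 100% = mean of DMSO negative control wells on the same plate.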 To be noted: P. berghei liver stage in HepG2, luciferase luminescence, concentration not given here; parasite load remaining: stronger effect = lower value; viability: measured here: HepG2 viability without parasites.
A short description of assay [5]: Wnt pathway potentiators raising nuclear beta-catenin – imaging, WNT3A-conditioned medium, mouse C2C12, NPC library, primary screen (AID 1117326; in the data active = nuclear beta-catenin stimulation mostly above about 4.2%, no sharp cut-off; inactive = mostly below about 10%). To be noted: stronger effect = higher value.

Molecules are shown by their SMILES. Several values for one entry are separate records, joined by “and”; a condition that tells them apart may be missing. Identical values can stand only once. Activity calls are given as the source filed them. Cut-off read from the data, not from the text of the source, unless noted: active = parasite load remaining mostly below about 12% (no sharp cut-off); inactive = mostly above about 10%.

By viability is commonly meant a read-out of living cells in per cent, often relative to untreated cells. Regarding `CC(=O)NCCCCCC(=O)O`, in assay [1], the glutamate uptake change was -9.11%. In addition, the inclusion score in assay [2] was 2. In assay [3], this compound registered an aggregation suppression score of 1.24. In assay [4], the parasite load remaining is 132% (inactive) and the viability amounted to 98.6%. Besides, the nuclear beta-catenin stimulation in assay [5] (at 10 µM) was 0.2% (inactive). In assay [5] (stimulation, at 2 µM), the nuclear beta-catenin stimulation came to 0.7%.
Regarding `O=C1c2c(O)cccc2Cc2cccc(O)c21`, the glutamate uptake change in assay [1] was determined as 5.46%. The compound also had an inclusion score in assay [2] of 2. The aggregation suppression score in assay [3] came to 1.2. Besides, in assay [4], the parasite load remaining is 94% (inactive) and 68.1% (inactive); the viability was 73% and 78.8%. In assay [5] (at 10 µM), the nuclear beta-catenin stimulation was -3.3% (inactive). Also, in assay [5] (stimulation, at 2 µM), the nuclear beta-catenin stimulation was -2%.
On to `CCOC(N)=O`, for which the glutamate uptake change in assay [1] is -13.5%. The inclusion score in assay [2] was found to be 2. The compound also displayed an aggregation suppression score in assay [3] of 1.21. Further, in assay [4], the parasite load remaining was 148% (inactive) and 51.2% (inactive); the viability was 85% and 96.6%. For the same compound, the nuclear beta-catenin stimulation in assay [5] (at 10 µM) was 2.6% (inactive). Besides, the nuclear beta-catenin stimulation in assay [5] (stimulation, at 2 µM) was 7.1%.
For the compound `COc1ccc(C2C(=O)c3ccccc3C2=O)cc1`, the glutamate uptake change in assay [1] was -8.78%. Further, in assay [2], the inclusion score worked out at 2. The same compound came in with an aggregation suppression score in assay [3] of 0.401. Moreover, in assay [4], the parasite load remaining is 126% (inactive) and 58.9% (inactive); the viability is 68.9% and 89%. For the same compound, the nuclear beta-catenin stimulation in assay [5] (at 10 µM) is 1.8% (inactive). Also, the nuclear beta-catenin stimulation in assay [5] (stimulation, at 2 µM) was 1.4%.
As to `CC1(C)S[C@@H]2[C@H](NC(=O)C(C(=O)O)c3ccccc3)C(=O)N2[C@H]1C(=O)O` (some centres not stated), the glutamate uptake change in assay [1] came out at 7.16%. In assay [2], this compound gave an inclusion score of 2. The compound also registered an aggregation suppression score in assay [3] of 1.65. In addition, the parasite load remaining in assay [4] is 87.5% (inactive) and 61.7% (inactive). Moreover, in assay [4], the viability was 75.2% and 98.9%. Also, the nuclear beta-catenin stimulation in assay [5] (at 10 µM) was -0.3% (inactive); in assay [5] (stimulation, at 2 µM), -0.3%.
Consider `O=C1c2cccc(O)c2C(=O)c2c(O)cccc21`, for which the glutamate uptake change in assay [1] was -10.8%. In assay [2], this compound gave an inclusion score of 2. In addition, the aggregation suppression score in assay [3] is 0.219. In addition, the parasite load remaining in assay [4] is 32.6% (inactive). Further, the viability in assay [4] is 96.2%. Moreover, the nuclear beta-catenin stimulation is -0.6% (inactive) in assay [5] (at 10 µM) and 8.2% in assay [5] (stimulation, at 2 µM).
For `O=c1cc[nH]c(=S)[nH]1`, the glutamate uptake change in assay [1] is 7.71%. In addition, in assay [2], the inclusion score came to 2. Further, the aggregation suppression score in assay [3] came out at 1.48. In addition, in assay [4], the parasite load remaining is 64% (inactive) and the viability is 87.2%. Besides, the nuclear beta-catenin stimulation in assay [5] (at 10 µM) is -0.3% (inactive). Also, the nuclear beta-catenin stimulation in assay [5] (stimulation, at 2 µM) worked out at 1.5%.
Turning to `NC(=O)NC(=O)Cc1ccccc1`, in assay [1], the glutamate uptake change is -11.7%. Besides, the inclusion score in assay [2] is 2. In assay [3], this compound had an aggregation suppression score of 1.17. Moreover, in assay [4], the parasite load remaining is 87.8% (inactive) and 56.5% (inactive); the viability was 68% and 92%. Further, the nuclear beta-catenin stimulation in assay [5] (at 10 µM) is 0.2% (inactive). In addition, the nuclear beta-catenin stimulation in assay [5] (stimulation, at 2 µM) was -0.4%.
In the case of `Oc1cccc(O)c1`, the glutamate uptake change in assay [1] worked out at 8.45%. This compound also gave an inclusion score in assay [2] of 2. Also, the aggregation suppression score in assay [3] was determined as 1.13. In assay [4], the parasite load remaining is 91.2% (inactive) and 38.4% (inactive); the viability was 77.8% and 101%. Besides, in assay [5] (at 10 µM), the nuclear beta-catenin stimulation was -0.3% (inactive). The nuclear beta-catenin stimulation in assay [5] (stimulation, at 2 µM) was 0.3%.
Turning to `NC(=O)c1ccc([N+](=O)[O-])cc1Cl`, in assay [1], the glutamate uptake change turned out to be 19.4%. In assay [2], this compound showed an inclusion score of 2. Besides, the aggregation suppression score in assay [3] is 1.31. Moreover, the parasite load remaining in assay [4] was 63.8% (inactive) and 35.2% (inactive). Further, the viability in assay [4] was 105% and 84.3%. The nuclear beta-catenin stimulation in assay [5] (at 10 µM) was -0.6% (inactive); in assay [5] (stimulation, at 2 µM) it was 0.9%.
As for `CN(C)/N=N/c1nc[nH]c1C(N)=O`, in assay [1], the glutamate uptake change is -11.4%. The compound further returned an inclusion score in assay [2] of 2. This compound also showed an aggregation suppression score in assay [3] of 1.16. In addition, in assay [4], the parasite load remaining is 56% (inactive) and 17.1% (inactive); the viability was 91.9% and 74%. For the same compound, the nuclear beta-catenin stimulation in assay [5] (at 10 µM) was 1.8% (inactive). Also, the nuclear beta-catenin stimulation in assay [5] (stimulation, at 2 µM) was -1.7%.
`O=C(O)c1ccc(S(=O)(=O)N(Cl)Cl)cc1`: the glutamate uptake change in assay [1] was -1.46%. Moreover, the inclusion score in assay [2] was found to be 2. Moreover, the aggregation suppression score in assay [3] is 1.13. Moreover, the parasite load remaining in assay [4] is 101% (inactive) and 53.6% (inactive). The viability in assay [4] is 75.7% and 97.7%. The nuclear beta-catenin stimulation in assay [5] (at 10 µM) is 0.3% (inactive); in assay [5] (stimulation, at 2 µM), 1.7%.
On to `Cc1cc(=O)[nH]c(=S)[nH]1`, for which the glutamate uptake change in assay [1] was 14.6%. This compound returned an inclusion score in assay [2] of 2. Moreover, the aggregation suppression score in assay [3] turned out to be 1.02. The parasite load remaining in assay [4] is 70.4% (inactive). The viability in assay [4] turned out to be 92%. In addition, the nuclear beta-catenin stimulation in assay [5] (at 10 µM) was -1.2% (inactive); in assay [5] (stimulation, at 2 µM) it was -0.4%.
Regarding `O=C(O)c1cc(=O)c2ccccc2o1`, the glutamate uptake change in assay [1] came to 2.44%. Besides, the inclusion score in assay [2] stood at 2. This compound yielded an aggregation suppression score in assay [3] of 1.45. In assay [4], the parasite load remaining is 136% (inactive) and the viability turned out to be 95.8%. Also, the nuclear beta-catenin stimulation in assay [5] (at 10 µM) is -0.2% (inactive). In addition, in assay [5] (stimulation, at 2 µM), the nuclear beta-catenin stimulation came out at 0.2%.
For the compound `CO[C@@H]1[C@@H](OC(N)=O)[C@@H](O)[C@H](Oc2ccc3c(O)c(NC(=O)c4ccc(O)c(CC=C(C)C)c4)c(=O)oc3c2C)OC1(C)C`, in assay [1], the glutamate uptake change is -19%. Moreover, in assay [2], the inclusion score was determined as 2. In assay [3], this compound registered an aggregation suppression score of 0.623. Besides, in assay [4], the parasite load remaining was 96.3% (inactive) and 84% (inactive); the viability was 73.9% and 88.8%. In addition, the nuclear beta-catenin stimulation in assay [5] (at 10 µM) was -0.7% (inactive). In addition, the nuclear beta-catenin stimulation in assay [5] (stimulation, at 2 µM) turned out to be 1.5%.
On to `COc1ccc(CN(CCN(C)C)c2ncccn2)cc1`, for which, in assay [1], the glutamate uptake change was -15.6%. The inclusion score in assay [2] amounted to 2. The compound further gave an aggregation suppression score in assay [3] of 1.43. For the same compound, in assay [4], the parasite load remaining was 161% (inactive) and 52.7% (inactive); the viability was 86.2% and 91.9%. The nuclear beta-catenin stimulation in assay [5] (at 10 µM) is 1.3% (inactive). Further, the nuclear beta-catenin stimulation in assay [5] (stimulation, at 2 µM) came to 2.3%.
In the case of `O=C(O)CCCCC1CCSS1` (configuration not stated), the glutamate uptake change in assay [1] was -7.39%. This compound also registered an inclusion score in assay [2] of 2. The compound also showed an aggregation suppression score in assay [3] of 0.186. Further, in assay [4], the parasite load remaining was 165% (inactive) and the viability came to 96.8%. Also, the nuclear beta-catenin stimulation in assay [5] (at 10 µM) is 0% (inactive). For the same compound, the nuclear beta-catenin stimulation in assay [5] (stimulation, at 2 µM) was -0.2%.
For the compound `COc1ccc(NS(=O)(=O)c2ccc(N)cc2)nn1`, in assay [1], the glutamate uptake change worked out at 8.78%. The inclusion score in assay [2] came to 2. This compound also returned an aggregation suppression score in assay [3] of 1.18. In assay [4], the parasite load remaining was 118% (inactive) and 103% (inactive) and 48% (inactive); the viability is 101% and 69.5% and 83.6%. Besides, the nuclear beta-catenin stimulation in assay [5] (at 10 µM) was -1.8% (inactive). Further, the nuclear beta-catenin stimulation in assay [5] (stimulation, at 2 µM) stood at 2.2%.
`CC(=O)NO`: in assay [1], the glutamate uptake change was 11.3%. Also, the inclusion score in assay [2] is 2. Besides, the aggregation suppression score in assay [3] is 1.09. In addition, in assay [4], the parasite load remaining is 102% (inactive) and 55.8% (inactive); the viability is 71.8% and 93.7%. For the same compound, the nuclear beta-catenin stimulation in assay [5] (at 10 µM) was 0% (inactive). The nuclear beta-catenin stimulation in assay [5] (stimulation, at 2 µM) turned out to be 0.9%.
In the case of `OCc1ccccc1O`, the glutamate uptake change in assay [1] amounted to 16.3%. The inclusion score in assay [2] turned out to be 2. In assay [3], the aggregation suppression score turned out to be 1.11. In assay [4], the parasite load remaining was 91.8% (inactive) and 36.5% (inactive). The viability in assay [4] was 78.7% and 97.3%. Further, the nuclear beta-catenin stimulation was 0.4% (inactive) in assay [5] (at 10 µM) and 1.3% in assay [5] (stimulation, at 2 µM).
In the case of `CCN(CC)C(=O)c1cccc(C)c1`, the glutamate uptake change in assay [1] was found to be 1.78%. Further, the inclusion score in assay [2] amounted to 2. The compound further showed an aggregation suppression score in assay [3] of 1.01. Also, in assay [4], the parasite load remaining is 18.9% (inactive) and the viability turned out to be 97.4%. For the same compound, the nuclear beta-catenin stimulation in assay [5] (at 10 µM) is 6.1% (inactive). In assay [5] (stimulation, at 2 µM), the nuclear beta-catenin stimulation was 3.9%.
